Measured values reported in PubChem BioAssay AID1468 (National Center for Advancing Translational Sciences (NCATS), 2008).
In all, about 280,000 compounds went through this assay and about 1,100 (0.39%) were called active. Roughly 7% stayed inconclusive and do not appear here. Shown is part of a subset that was picked to be rich in actives. Unmarked numbers belong to inactive results. The call rests on the fitted dose curve; in most records, active means well fitted inhibition curve with a large enough effect; inconclusive means small, poorly fitted or top-dose-only effect, or effect the other way; inactive means flat fitted curve, though single readings scatter.

Molecular target: Microtubule-associated protein tau (Homo sapiens) (UniProt P10636)
Experiment: qHTS for Inhibitors of Tau Fibril Formation, Fluorescence Polarization; further: nearly all actives have a fitted effect of over 55% in size
Conditions: K18 P301L tau heparin fibrillization, Alexa594 FP, 6 h; series mostly up to 57.7 µM; activity, negative = inhibition: at the top concentration
Outline: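 Heparin (20 uM) drove fibril formation of recombinant tau K18 P301L, 15 uM unlabeled with 0.24 uM Alexa 594 label, for 6 hr at 37 C in 100 mM sodium acetate pH 7. Fluorescence polarization (555/632 nm) read 1 hr after 30 uM ThT.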
On the % scale 0 is the no-effect control and ±100 the full control effect; potency means the concentration at half of the fitted maximal effect.

Chain of Microtubule-associated protein tau (Homo sapiens) (P10636 561-689 P618L limits assumed): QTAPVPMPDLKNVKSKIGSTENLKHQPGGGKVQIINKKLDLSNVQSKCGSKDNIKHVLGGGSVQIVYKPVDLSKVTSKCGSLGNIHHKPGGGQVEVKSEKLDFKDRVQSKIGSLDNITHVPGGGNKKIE

Point of comparison: `C(=N\N1CCN(c2ccccn2)CC1)/C1=C(N2CCOCC2)C(=C/c2ccccc2)/CC1`, “activity, negative = inhibition” value 2.73%. Against it:
- CN(C)c1cccc(C(=O)Nc2nc3ccc(S(=O)(=O)NC(C)(C)C)cc3s2)c1 — lower, -6.9%
- c1ccc2c(Nc3ccncc3)nc(-c3ccoc3)nc2c1 — the same, 2.73%
- COc1ccccc1Oc1nc(-c2cccnc2)nc2ccccc12 — lower, -11.2%
- CNc1nc(-c2ccccc2OC)nc2ccccc12 — lower, -6.15%
- c1ccc2c(NCC3CCCO3)nc(-c3ccncc3)nc2c1 (centres undefined) — lower, -0.627%
- COc1ccc(-n2c(SCC(N)=O)nc3c(oc4ccccc43)c2=O)cc1 — lower, -5.07%
- Cc1cccc(C(=O)N2CCc3cc(CNC(=O)Cc4ccc(F)cc4)ccc32)c1 — higher, 12.6%
- CCN(CC)S(=O)(=O)c1ccc2c(c1)N(CC(=O)NCC(C)c1ccccc1)C(=O)CO2 (centres undefined) — lower, -5.51%
- Cc1ccc(S(=O)(=O)N2CCCc3cc(NS(=O)(=O)c4cc(C)ccc4C)ccc32)cc1 — lower, -9.07%
- COc1ccc(/C=N/S(=O)(=O)c2ccccc2)cc1OC — lower, 1.5%
- COc1ccc(C(=O)Nc2ccccc2C(=O)N/N=C/c2ccc(O)c(OC)c2)cc1 — lower, -10.4%
- COc1ccc(-c2nc(SCC(=O)N3CCCCC3C)n[nH]2)cc1 (centres undefined) — lower, 0.155%
- Cc1nc(SCCOc2ccc(Cl)cc2)[nH]c(=O)c1Cc1ccccc1 — lower, -15.5%
- N#C/C(=C\c1ccccc1C(F)(F)F)C(=O)Nc1ccccc1F — lower, 0.663%
- Cc1c(Cl)cccc1-c1ccc(CNCCCSc2nnnn2C)o1 — higher, 11.9%
- Cc1cccc2nc(-c3ccc(Cl)s3)c(Nc3ccc4c(c3)OCCO4)n12 — higher, 15.1%
- Cc1ccc2sc(N(Cc3cccnc3)C(=O)C3COc4ccccc4O3)nc2c1C (centres undefined) — lower, -11.1%
- COc1ccc(N2CCN(C(=O)C3CCCN(C(=O)c4cc5sccc5n4C)C3)CC2)cc1 (centres undefined) — lower, 0.211%
- CCc1ccc(CN(Cc2ccco2)C(=O)COc2ccc(Cl)c(C)c2)cc1 — lower, -0.51%
- CCOC(=O)C1=C(C)N=c2s/c(=C\C(=O)OC)c(=O)n2C1c1ccc(OC)cc1 (centres undefined) — lower, -6.96%
- O=C1CCCC2=C1C(c1ccccc1)n1c(s/c(=C/c3cccc(F)c3)c1=O)=N2 (centres undefined) — higher, 3.54%
- COC(=O)c1sccc1S(=O)(=O)N(CC(=O)Nc1ccc(C)c(F)c1)c1ccc(C)c(C)c1 — lower, -14.9%
- CCOc1ccc(Nc2ncnc3scc(-c4ccc(OC)cc4)c23)cc1 — lower, -6.54%
- CCOC(=O)N1CCc2c(sc(NCc3cccc(F)c3)c2C(=O)Nc2ccccc2OCC)C1 — lower, -0.601%
- CCOC(=O)N1CCc2c(sc3c2c(=O)n(-c2ccc(CC)cc2)c(=O)n3C)C1 — lower, -1.85%
- Cc1ccccc1CNC(=O)c1cccc(NC(=O)c2nsc3ccccc23)c1 — lower, -13.5%
- Cc1cc(NC(=O)Nc2ccc(Cl)cc2)n(-c2ccccc2)n1 — lower, -1.98%
- Cc1cc(NC(=O)Nc2ccccc2)n(-c2ccccc2)n1 — lower, 0.333%
- CC1CN(C(=O)N2CCC(C(=O)NCc3ccco3)CC2)c2cc(Cl)ccc2O1 (centres undefined) — lower, -17%
- Cc1cccc(NC(=O)CSc2nc3c([nH]c4ccccc43)c(=O)n2-c2cc(C)cc(C)c2)c1 — lower, 2.58%
- COCCn1c(SCC(=O)c2cc(C)ccc2C)nc2cc(C(=O)NC3CCCC3)ccc2c1=O — higher, 5.5%
- COc1ccc(-c2cn3c(C)c(C(=O)Nc4cc(C)cc(C)c4)sc3n2)cc1 — lower, 1.72%
- c1ccc(-n2nnnc2N2CCOCC2)cc1 — lower, -2.66%
- O=C1OC(NC(=O)c2ccccc2)C(N2CCOCC2)=C1Cl (centres undefined) — lower, 2.21%
- Cc1ccc2nc(N3CCN(c4cccc(Cl)c4)CC3)c3nnnn3c2c1 — higher, 4.68%
- O=C(CNS(=O)(=O)c1cccs1)N1CCN(c2ccccc2Cl)CC1 — lower, -6.87%
- Cc1ccccc1CN1CCC(CNC(=O)c2cc3ccc4cccnc4c3[nH]2)CC1 — lower, -3.29%
- COc1ccccc1CNC(=O)NCc1noc2ccc(C)cc12 — lower, 1.34%
- Cc1ccc(NC(=O)C2CCN(S(=O)(=O)c3cc(-c4noc(C)n4)ccc3C)CC2)c(C)c1 — lower, -4.96%
- COc1ccc(OC)c(NC(=O)CSc2nc3ccccc3nc2N2CCCCC2)c1 — lower, -3.04%

For `c1ccc2c(Nc3ccncc3)nc(-c3ccc4c(c3)OCO4)nc2c1`, the Potency was 10 µM (active).
With `COc1cccc(-c2nc(Nc3ccncc3)c3ccccc3n2)c1` the Potency was 14.1 µM (active).
With `COc1cc(/C=N/NC(=O)c2ccccc2)ccc1OS(=O)(=O)c1ccccc1` the Potency was 35.5 µM (active).
`N#C/C(=C\C1=C(N2CCOCC2)C(=C\c2ccccc2)/CC1)C(=O)Nc1ccccc1F` was tested, and the Potency was 25.1 µM (active).
In the case of `COc1ccc(OC)c(C2C3=C(N=c4s/c(=C\c5cccc(O)c5)c(=O)n42)c2ccccc2CC3)c1` (centres undefined), the Potency is reported as 22.4 µM (active).
`Cc1ccc(NC(=O)Nc2cc(-c3ccccc3)nn2C)cc1Cl` was tested, and the Potency was 14.1 µM (active).
With `O=C1C(Cl)=C(N2CCOCC2)C(=O)N1c1ccccc1` the Potency was 28.2 µM (active).
For `O=c1c(O)c(Br)ccc2c(Br)c(O)c(O)c(O)c12`, the Potency was 10 µM (active).
